Experimental data taken from ChEMBL document CHEMBL3988442, “University of Dundee, Small-Polar-MMV Screening Library” (2021).
In all, about 48,000 compounds went through this assay and about 13,000 (27%) showed an effect of 50% or more. This is one part of the list.

tested on: Wolbachia pipientis; experiment: Anti-Wolbachia Cell-Based Screen; type: functional; parameters: scale not given: in the data most compounds retested in dose-response had high values; conditions: 5 µM

SMILES | Percent Effect [%]
COCCO[C@H]1COCCN(C2CCN(C)CC2)C1 | -1.205
CC(Cc1c(F)cccc1F)NC(=O)NCc1ncnn1C (stereo not given) | 1.27
O=C1N(Cc2cccnc2)C[C@H]2CN(C3CCOCC3)CCN12 | -6.635
NCC1(c2cccc(C(F)(F)F)c2)CCCC1 | -13.69
CC(C)N1[C@H](Cn2cncn2)C[C@@H]2CN(c3ncccn3)CC[C@@H]21.O=C(O)C(F)(F)F | 2.319
CCS(=O)(=O)N1CC[C@H](OC)[C@H]2CN(Cc3ccncc3)C[C@H]21.O=C(O)C(F)(F)F.O=C(O)C(F)(F)F | 4.967
CN(C)C(=O)CN1C[C@@H]2OCCN(c3ncc(F)cn3)[C@@H]2C1 | 104.1
c1cc([C@H]2C[C@@H]3CCN(Cc4nccs4)C[C@H]3O2)ncn1 | -0.9402
COc1cccc(C2=CCN(CCN3CCOC3=O)CC2)c1 | 5.556
COc1cccc(CC(=O)N2CCCSCC2CN2CCCC2)c1 (stereo not given) | 23.31
Cn1nc(-c2cccs2)cc1[C@H]1CN2CC[C@H]1C[C@@H]2CN | -6.528
O=C(O)C(F)(F)F.O=C(O)C(F)(F)F.O=C1N(c2cccnc2)CCC12CCCN(Cc1ccco1)C2 (stereo not given) | 8.384
CO[C@@H]1CCN(Cc2cccs2)[C@@H]2CN(Cc3ccncc3)C[C@@H]21.O=C(O)C(F)(F)F.O=C(O)C(F)(F)F.O=C(O)C(F)(F)F | 96.91
Cc1ccc(N2C[C@@H]3CN(Cc4csc(C)n4)CCO[C@@H]3C2)nn1.O=C(O)C(F)(F)F.O=C(O)C(F)(F)F | 2.819
Cn1ccc(CN2CCCC23CCNCC3)n1 | -9.611
Cn1ccnc1CN1CCC2(CC(=O)N(c3ccccn3)C2)C1.O=C(O)C(F)(F)F.O=C(O)C(F)(F)F (stereo not given) | -3.39
Cc1cc(CN2C[C@@H]3COC[C@]3(CNC(=O)c3ccco3)C2)no1.O=C(O)C(F)(F)F | -9.998
Cc1noc(C)c1CN1CCO[C@H]2[C@H](Oc3ccccn3)CC[C@@H]21.O=C(O)C(F)(F)F.O=C(O)C(F)(F)F | -5.059
Fc1cccnc1O[C@@H]1CC[C@H]2[C@H]1OCCN2Cc1nccs1.O=C(O)C(F)(F)F.O=C(O)C(F)(F)F | 0.8031
OC[C@@H]1[C@H]2CN(c3ccccn3)CCN2C[C@H]1c1ccccc1 | 110.4
CS(=O)(=O)N1CCO[C@@H]2CN(Cc3ccncc3)C[C@@H]2C1.O=C(O)C(F)(F)F.O=C(O)C(F)(F)F | 13.84
Cc1ccnc(CC(C)N(C)Cc2ccc3c(c2)CCO3)c1 (stereo not given) | 8.665
CCOC(=O)[C@@H]1[C@@H](c2ccccc2)CN2CCN(S(C)(=O)=O)C[C@H]12 | 100.2
O=C(O)C(F)(F)F.O=C(O)C(F)(F)F.c1cncc(OC[C@@]23CCC[C@@H]2CN(C2CCOCC2)C3)c1 | 96.07
COCCN1CCC2(COCc3c(C)nc(N(C)C)nc32)C1 (stereo not given) | 5.948
O=S1(=O)CCC(n2cc(C3=CCN(CCN4CCCCC4)CC3)cn2)C1 (stereo not given) | 5.738
CC(C)CCN1C[C@@H]2OCCN(c3ncc(F)cn3)[C@@H]2C1.O=C(O)C(F)(F)F | 92

SMILES | Percent Effect [%]
COCCN1CCN(Cc2cccnc2)[C@H]2CS(=O)(=O)C[C@H]21 | 6.429
Cc1cc(CN2C[C@H]3CC[C@@H]2CN(Cc2[nH]cnc2C)C3)on1 | 1.495
Cl.O=C(C1CC1)N1CCOC2(CCNCC2)C1 | 99.53
O=C(O)C(F)(F)F.O=C(O)[C@]12CCCN(C3CCOC3)C[C@H]1CN(c1ncccn1)C2 (stereo not given in full) | 103.8
Cn1cc(CN2C[C@@H]3OCCN(c4ncccn4)[C@@H]3C2)cn1.O=C(O)C(F)(F)F.O=C(O)C(F)(F)F | 9.697
Cc1nnsc1CN1C[C@H]2CC[C@@H]1CN(Cc1ccccn1)C2 | -5.416
CCOC(=O)[C@@H]1[C@@H](c2ccccc2)CN2CCN(C(=O)N(C)C)C[C@H]12 | 91.13
CC(C)=CCN1C[C@H]2CC[C@@H]1CN(C(=O)CSc1ccncc1)C2 | 19.74
CCc1nc(CN2CCN(C(=O)Cc3c(C)noc3C)CC2)cs1 | 0.6841
CCC(O)Cn1cc(C2=CCN(Cc3ccc(OC)cc3)CC2)cn1 (stereo not given) | -14.61
COc1ccc(CC(=O)N2CCN(Cc3ccco3)C[C@@H]2C)cc1 | 137.5
O=C(O)C(F)(F)F.O=C(O)C(F)(F)F.O=C(O)C(F)(F)F.c1ccc(CN2CC[C@H]3[C@H]2CCN3c2ncccn2)nc1 | -2.728
O=C(O)C(F)(F)F.O=C(O)C(F)(F)F.c1ccc(OC[C@]23COC[C@H]2CN(C2CCOCC2)C3)nc1 | 115.9
CN1C(Cn2cccn2)C[C@@H]2CN(Cc3cccnc3)CC[C@@H]21.O=C(O)C(F)(F)F.O=C(O)C(F)(F)F.O=C(O)C(F)(F)F.O=C(O)C(F)(F)F (stereo not given in full) | 103.4
O=C(O)C(F)(F)F.O=C(O)C(F)(F)F.c1ccc(OC[C@]23COC[C@H]2CN(Cc2ccoc2)C3)nc1 | -16.38
CC(C)N1[C@H](CN(C)C)C[C@@H]2CN(c3ncc(F)cn3)CC[C@@H]21.O=C(O)C(F)(F)F.O=C(O)C(F)(F)F.O=C(O)C(F)(F)F | 3.695
COCc1cncc2c1CCN(Cc1cccs1)C2.O=C(O)C(F)(F)F.O=C(O)C(F)(F)F | 82.87
c1ccc(C(Cn2cnnc2)N2CCOCC2)nc1 (stereo not given) | 9.343
CC(C)CCN1CCC2(CNS(=O)(=O)c3cccnc3O2)C1 (stereo not given) | 113.8
Cc1n[nH]c(C)c1CC(=O)N1CCCN(C)C2(CCN(C)CC2)C1 | 0.449
CCN1C(=O)C2(CCN(CCN(C)C)CC2)c2ccccc21.O=C(O)C(F)(F)F.O=C(O)C(F)(F)F | 97.23
CC(C)CN1CCCC2(CCN(c3ccccn3)C2)C1.O=C(O)C(F)(F)F (stereo not given) | 0.9995
FC(F)(F)c1cc(-c2cccs2)nc(N2CCN3CCCC3C2)n1 (stereo not given) | 58.5
COCc1cncc2c1CCN(Cc1cccnc1)C2 | 101.9
COCCN1C(=O)C2(CCN(CC3CC3)CC2)c2ccccc21.O=C(O)C(F)(F)F | 100.2
CC(C)NC(=O)N1CCOC2(CCNCC2)C1 | -2.285
CN(C)CCN1C(=O)C2(CCN(CC3CC3)CC2)c2ccccc21.O=C(O)C(F)(F)F.O=C(O)C(F)(F)F | 113.1

SMILES | Percent Effect [%]
Cc1nc(C2CCCN(C(C)C)C2)sc1Br (stereo not given) | 117
COCCN1CCC2(C1)CN(c1ncccn1)C2.O=C(O)C(F)(F)F | -10.62
CCn1ccnc1CN1CCN(C(C)C)CC1C (stereo not given) | -27.31
CCC(CC)CN1CCC2(CCCN(c3ncccn3)C2)C1 (stereo not given) | -25.35
COc1ccc(C2SCC(=O)Nc3ccsc32)cc1 (stereo not given) | 24.55
Cc1cccc(C)c1NC(=O)CNC(C)Cc1ccsc1 (stereo not given) | -3.648
Nc1cc(-c2cccc3c2CCNC3)ncn1 | 9.212
O=C(O)C(F)(F)F.O=C(O)C(F)(F)F.O=C(O)C(F)(F)F.c1cc(CN2CCO[C@H]3[C@H](OCCN4CCCC4)CC[C@@H]32)ccn1 | 104.9
O=C(O)C(F)(F)F.O=C(O)C(F)(F)F.O=C(O)C(F)(F)F.c1ccc(CN2CCO[C@H]3[C@H](OCCN4CCCC4)CC[C@@H]32)nc1 | -22.42
O=C(O)C(F)(F)F.O=C(O)C(F)(F)F.O=C(O)C(F)(F)F.c1ccc(CN2CCOC3(CCN(c4ncccn4)CC3)C2)nc1 | -2.349
O=C(COc1ccccc1)N1C[C@@H](O)[C@H](N2CCCC2)C1.O=CO | 3.295
CO[C@H]1CCN(Cc2cccs2)[C@@H]2CN(Cc3ccncc3)C[C@H]12.O=C(O)C(F)(F)F.O=C(O)C(F)(F)F.O=C(O)C(F)(F)F | 110
O=C(NCc1ccccn1)[C@]12COC[C@H]1CN(Cc1ccsc1)C2.O=C(O)C(F)(F)F.O=C(O)C(F)(F)F | 103
Cc1nc(CN2C[C@@H]3OCCN(c4ncc(F)cn4)[C@@H]3C2)cs1 | -23.28
CN1CCN(C(=O)Cc2ccc(S(=O)(=O)C(F)F)cc2)CC1 | 3.1
CNC(=O)CN1CCO[C@H]2CN(CC3CC3)C[C@H]21.O=C(O)C(F)(F)F.O=C(O)C(F)(F)F | 7.624
O=C(O)C(F)(F)F.O=C(O)C(F)(F)F.c1cncc(OC[C@]23COC[C@H]2CN(Cc2cccs2)C3)c1 | -9.167
Fc1cnc(N2CCO[C@H]3CN(CC4CCCC4)C[C@H]32)nc1.O=C(O)C(F)(F)F | -2.844
CN(C)C[C@@H]1C[C@@H]2CN(c3ncc(F)cn3)CC[C@@H]2N1C.O=C(O)C(F)(F)F.O=C(O)C(F)(F)F.O=C(O)C(F)(F)F | -18.44
O=C(NC[C@]12COC[C@H]1CN(Cc1ccncc1)C2)c1ccno1.O=C(O)C(F)(F)F.O=C(O)C(F)(F)F | -6.901
COc1ncccc1CN1C[C@@H]2COC[C@]2(COCC2CC2)C1.O=C(O)C(F)(F)F.O=C(O)C(F)(F)F | 12.64
CC(C)(C)n1cc(C2=CCN(CCc3ccccc3)CC2)cn1 | -9.314
CCOC(=O)CN1C[C@@H]2OCCN(c3ncc(F)cn3)[C@@H]2C1 | 86.46
CCN1CCC2(COCc3c(C)nc(N4CCOCC4)nc32)C1 (stereo not given) | 5.011
CCOC(=O)[C@@H]1[C@H]2CN(C(=O)OC)CCN2C[C@H]1c1ccccc1 | 104.3
CCn1cc(C2=CCN(CCCOc3ccccc3)CC2)cn1 | 20.1
